Screening results (PubChem BioAssay)
This excerpt belongs to a sample that is enriched for hits.
IDE exosite inh: exo-site inhibitors of human insulin-degrading enzyme; P14735; purified IDE, FL-6b probe fluorescence polarization; active compounds read low; z-score at 20 µM; 17,000 compounds, 6.3% hits; AID 1259349;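 active means z-score of -3 or lower, meaning strong loss of probe binding signal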;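 further: His-tagged human IDE residues 42-1019 made in E. coli with 30 nM FL-6b probe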
Target sequence (P14735 42-1019 limits assumed): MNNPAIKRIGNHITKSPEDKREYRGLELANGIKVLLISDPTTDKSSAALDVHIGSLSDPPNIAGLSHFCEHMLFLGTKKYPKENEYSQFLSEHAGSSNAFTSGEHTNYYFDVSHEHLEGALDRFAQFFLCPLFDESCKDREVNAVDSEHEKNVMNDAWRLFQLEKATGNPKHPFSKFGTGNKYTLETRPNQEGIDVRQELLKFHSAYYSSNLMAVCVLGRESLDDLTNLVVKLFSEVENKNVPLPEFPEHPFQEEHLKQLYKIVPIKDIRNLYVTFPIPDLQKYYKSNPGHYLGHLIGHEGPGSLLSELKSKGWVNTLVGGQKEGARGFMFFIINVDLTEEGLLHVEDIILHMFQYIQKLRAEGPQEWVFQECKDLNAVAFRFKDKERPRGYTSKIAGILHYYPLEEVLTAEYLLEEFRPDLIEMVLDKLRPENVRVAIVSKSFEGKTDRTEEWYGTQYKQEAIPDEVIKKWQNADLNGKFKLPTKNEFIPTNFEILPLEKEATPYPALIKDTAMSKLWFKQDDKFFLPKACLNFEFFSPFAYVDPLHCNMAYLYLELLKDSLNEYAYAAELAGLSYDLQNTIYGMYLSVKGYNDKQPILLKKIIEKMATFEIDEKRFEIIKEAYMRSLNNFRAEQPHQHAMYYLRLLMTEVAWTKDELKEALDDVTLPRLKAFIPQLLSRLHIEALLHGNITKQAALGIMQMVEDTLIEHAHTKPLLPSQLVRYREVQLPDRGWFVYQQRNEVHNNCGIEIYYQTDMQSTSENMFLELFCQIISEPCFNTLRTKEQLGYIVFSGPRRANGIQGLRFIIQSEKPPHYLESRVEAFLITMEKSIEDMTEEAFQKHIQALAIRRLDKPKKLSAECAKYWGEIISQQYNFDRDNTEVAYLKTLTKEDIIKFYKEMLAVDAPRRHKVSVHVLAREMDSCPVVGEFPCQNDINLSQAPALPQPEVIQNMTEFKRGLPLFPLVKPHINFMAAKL
An asterisk follows results filed as active; ! = not active in a repeat.

SMILES	IDE exosite inh
CC(C)CC#Cc1ccc([C@H]2[C@H](CO)N3C(=O)CN(S(C)(=O)=O)C[C@@H]23)cc1	4.6
CC(C)NC(=O)N1CCCCN2[C@H](C1)[C@H](c1ccc(C#Cc3ccccc3)cc1)[C@@H]2CO	-13*
O=C(CN1CCOCC1)N1CCCCN2[C@H](CO)[C@@H](c3ccc(-c4ccccc4)cc3)[C@@H]2C1	2.5
COc1cccc(-c2ccc([C@@H]3[C@H]4CN(S(=O)(=O)c5cn(C)cn5)CCCCN4[C@H]3CO)cc2)c1	-5.5*
COc1cccc(NC(=O)Nc2ccc3c(c2)C(=O)N(C)C[C@H](OC)[C@H](C)CN[C@@H](C)CO3)c1	-1.9
COCC(=O)N1[C@H](C#N)[C@H](c2ccccc2-c2cccc(OC)c2)[C@H]1CO	0.64
Cc1cccc(-c2ccc([C@@H]3[C@@H](CO)N4C(=O)CN(C(=O)Cc5ccccn5)C[C@@H]34)cc2)c1	-12*
O=C(NC[C@@H]1[C@@H](c2ccccc2)[C@@H](CO)N1Cc1ccccn1)C1CCCC1	-1.2
O=S(=O)(c1ccccc1)N1CCCCN2[C@H](CO)[C@@H](c3ccc(-c4ccccc4F)cc3)[C@@H]2C1	-0.81
CCCNC(=O)N1C[C@@H](C)[C@H](OC)CN(C)C(=O)c2ccc(NC(=O)CC)cc2OC[C@H]1C	0.11
CC(=O)N1CC(=O)N2[C@H](C1)[C@H](c1ccc(-c3ccncc3)cc1)[C@@H]2CO	4
O=C(c1cccnc1)N1CC(=O)N2[C@H](CO)[C@@H](c3ccc(-c4cccnc4)cc3)[C@@H]2C1	-1.9
O=C(c1ccc(F)cc1)N1CC(=O)N2[C@H](CO)[C@H](c3ccc(-c4ccccc4)cc3)[C@H]2C1	-0.52
COc1ccc(C#Cc2ccc([C@H]3[C@H]4CN(Cc5ccncc5)CCCCN4[C@H]3CO)cc2)cc1	0.62
Cc1ccccc1-c1ccc(C2[C@H]3CNC[C@@H]2N3C(=O)Nc2ccc(Cl)cc2)cc1 (some centres not stated)	-3.6*!
Cc1nn(C)cc1NC(=O)C[C@H]1CC[C@H]2[C@H](COc3ccc(NC(=O)C4CCOCC4)cc3C(=O)N2C)O1	-0.8
CN1C(=O)c2cc(NS(=O)(=O)c3cccc(F)c3)ccc2OC[C@H]2O[C@H](CC(=O)NCCN3CCCCC3)CC[C@H]21	-0.83
COc1ccc2c3c(n(C)c2c1)[C@H](CO)N(C(=O)NC(C)C)CC31CCN(Cc2nccs2)CC1	-1.6
Cc1ccccc1-c1ccc(C2[C@@H]3CN(S(=O)(=O)c4cn(C)cn4)C[C@H]2N3)cc1 (some centres not stated)	-5.3*
O=C(Nc1ccccc1F)N1CCCCN2[C@H](C1)[C@H](c1ccc(C#Cc3cccnc3)cc1)[C@@H]2CO	2
O=C(NC[C@H]1[C@@H](c2ccccc2)[C@@H](CO)N1Cc1ccccn1)NC1CCCC1	0.7
CCS(=O)(=O)N1CC2(CN(Cc3ccc4c(c3)OCO4)[C@@H](CO)c3c2c2ccc(OC)cc2n3C)C1	-0.37
COc1ccc(C#Cc2ccc([C@@H]3[C@H]4CN(C(=O)c5ccncc5)CC(=O)N4[C@H]3CO)cc2)cc1	3.2
CN1C(=O)c2cc(NC(=O)c3ccc(C#N)cc3)ccc2OC[C@H]2O[C@@H](CC(=O)NC3Cc4ccccc4C3)CC[C@@H]21	0.21
CC(=O)N1[C@H](CO)[C@H](c2ccc(C3=CCCC3)cc2)C12CN(C(=O)NC(C)C)C2	-0.3
SMILES	IDE exosite inh
CS(=O)(=O)N1CC2(C1)[C@H](c1ccccc1)[C@@H](CO)N2Cc1ccccc1	-1.3
O=C(C1CCCC1)N1CC(=O)N2[C@H](CO)[C@@H](c3ccc(Br)cc3)[C@@H]2C1	-2.4
OC[C@@H]1[C@@H](c2ccc(C#Cc3ccccc3F)cc2)[C@H]2CN(Cc3cncnc3)CCCCN12	-1.6
COc1ccc(-c2ccc([C@@H]3[C@H](CO)N4C(=O)CN(C(=O)c5cccnc5)C[C@@H]34)cc2)cc1	-1.5
Cc1cccc(S(=O)(=O)N2CCCCN3[C@H](CO)[C@H](c4ccc(-c5cccnc5)cc4)[C@H]3C2)c1	4.9
O=C(NC1CCCCC1)N1CC(=O)N2[C@@H](CO)[C@H](c3ccc(-c4cccc(F)c4)cc3)[C@@H]2C1	-1.2
CC(C)CC#Cc1ccc([C@@H]2[C@H]3CN(C(=O)c4ccccn4)CC(=O)N3[C@H]2CO)cc1	1.2
C/C=C/c1ccc([C@@H]2[C@H]3CN(C(=O)Nc4ccccc4F)CC(=O)N3[C@H]2CO)cc1	-2.3
O=C(C[C@H]1CC[C@H]2[C@@H](COC[C@H](O)CN2CCC(F)(F)F)O1)NCC1CC1	1.3
O=C(C1CCCCC1)N1CC(=O)N2[C@@H](CO)[C@@H](c3ccc(-c4cccnc4)cc3)[C@@H]2C1	-0.39
Cc1ccc(S(=O)(=O)NCC[C@H]2CC[C@@H](NC(=O)c3cccnc3)[C@@H](CO)O2)cc1	-1.3
N#Cc1ccc(-c2ccc([C@H]3[C@@H](CO)N4C(=O)CN(C(=O)C5CCCCC5)C[C@@H]34)cc2)cc1	4
O=C(C1CCOCC1)N1CC(=O)N2[C@H](C1)[C@@H](c1ccc(Br)cc1)[C@@H]2CO	1.9
Cc1ccccc1-c1ccc([C@@H]2[C@H](CO)N3C(=O)CN(C(=O)c4cccnc4)C[C@@H]23)cc1	-7.2*
O=C(c1cccnc1)N1CC(=O)N2[C@H](CO)[C@H](c3ccc(-c4ccc(F)cc4)cc3)[C@H]2C1	2
O=C(NC1CCCC1)N1CC(=O)N2[C@H](CO)[C@@H](c3ccc(-c4cccnc4)cc3)[C@@H]2C1	-12*
O=C(NC[C@@H]1N[C@@H](CO)[C@H]1c1ccccc1)C1CCC1	2.5
CN1CCN(C(=O)C[C@@H]2CC[C@@H]3[C@H](COc4ccc(NC(=O)C5CCOCC5)cc4C(=O)N3C)O2)CC1	0.031
Cc1ccc(-c2ccc([C@H]3[C@H]4CN(C(=O)c5ccncc5)CC(=O)N4[C@H]3CO)cc2)cc1	0.4
C[C@@H]1CN([C@H](C)CO)C(=O)c2cc(NS(=O)(=O)c3cn(C)cn3)ccc2O[C@@H]1CN(C)S(=O)(=O)c1ccc(F)cc1	0.72
CCc1csc(N2[C@H](C#N)[C@H](c3ccc(-c4ccc(F)cc4)cc3)[C@@H]2CO)n1	1.6
COc1ccc(C#Cc2ccc([C@@H]3[C@@H](CO)N4C(=O)CN(C(C)=O)C[C@H]34)cc2)cc1	3.6
COc1ccc(-c2ccc([C@@H]3[C@H]4CN(C(=O)Cc5ccccn5)CC(=O)N4[C@H]3CO)cc2)cc1	-0.28
Cc1cccc(S(=O)(=O)N2[C@@H]3CNC[C@H]2C3c2ccc(-c3cccnc3)cc2)c1 (some centres not stated)	-0.5
CC(=O)NC[C@H]1[C@@H](c2ccccc2)[C@@H](CO)N1C(=O)Cc1ccncc1	1.3
COc1ccccc1-c1ccc([C@@H]2[C@H]3CN(C(=O)CN4CCOCC4)CCCCN3[C@H]2CO)cc1	0.61
O=C(Cc1ccccc1)N1CC(=O)N2[C@@H](CO)[C@@H](c3ccc(C#CCc4ccccc4)cc3)[C@@H]2C1	-4*
Cc1ccccc1-c1ccc([C@@H]2[C@H](CO)N3CCCCN(C(=O)Nc4ccc(F)cc4)C[C@@H]23)cc1	-11*
CO[C@@H]1CN(C)C(=O)c2cc(NC(=O)c3ccc(Oc4ccccc4)cc3)ccc2OC[C@@H](C)NC[C@H]1C	-14*
